S1P4 agonist: agonists of human S1P4 receptor. S1P4-expressing cell line, agonist reporter assay. 220,000 tested, 0.35% active. O95977. AID 1509. activation, % at 4.98 µM; in the data active = activation above about 11%;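 note: 0% = DMSO vehicle and 100% = reference agonist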
S1P3 antagonist: S1P3 (human) receptor antagonism | Q99500 | CHO S1P3 NFAT-BLA reporter, FRET fluorescence, antagonist mode | inhibition, % at 4.98 µM | 170,000 tested, 0.27% active;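 active = inhibition above the plate cutoff, the mean inhibition of test wells on that plate plus 3 SD, cut at about 28% in these data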;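 note: cells challenged with S1P at its EC80 of 0.8 µM; blue over green emission ratio from cleaved BLA substrate after 4 h stimulation; 0% = S1P-stimulated wells and 100% = unstimulated DMSO-only wells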
Target sequence (Q99500 whole entry, looked up): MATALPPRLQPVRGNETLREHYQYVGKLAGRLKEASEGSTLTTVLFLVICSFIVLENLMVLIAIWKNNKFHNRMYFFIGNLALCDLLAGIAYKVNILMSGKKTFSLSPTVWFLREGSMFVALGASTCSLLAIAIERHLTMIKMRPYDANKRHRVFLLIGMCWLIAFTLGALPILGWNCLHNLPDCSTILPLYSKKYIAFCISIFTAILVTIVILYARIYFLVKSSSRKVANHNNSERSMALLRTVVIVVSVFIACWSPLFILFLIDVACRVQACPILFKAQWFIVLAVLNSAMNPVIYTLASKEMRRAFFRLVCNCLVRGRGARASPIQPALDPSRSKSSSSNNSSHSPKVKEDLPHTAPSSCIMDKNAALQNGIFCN
Cl transport mod: modulates chloride dependent transport by human KCC2; 190,000 tested, 2.2% active; Q9H2X9; KCC2 cells, thallium flux FluoZin-2 fluorescence; AID 1456; B-score of Tl+ flux slope (higher = more flux/activation; lower = inhibition) at 10 µM;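 active = thallium flux slope and its plate-corrected score both differing from the plate sample mean at a set confidence after two filtering rounds, in either direction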;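 note: slope of fluorescence scaled to starting intensity during 10 to 20 s after thallium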
S1P4 antagonist: human S1P4 receptor antagonism | O95977 | S1P4-expressing cells, antagonist mode, reporter read-out | inhibition, % at 4.98 µM | 220,000 tested, 0.26% active; in the data active = inhibition above about 29%;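 note: 0% = wells stimulated with agonist and 100% = vehicle wells without agonist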
RAM network inh: blocks the yeast RAM network; inhibition, % at 50 µM; 190,000 tested, 1.8% active; S. cerevisiae dse1pr::URA3 reporter, 5-FOA growth OD615, 2 d; analog-sensitive cbk1-as2 kinase mutant strain;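 active = inhibition above a set limit, 3 SD over mean compound inhibition, cut at about 8.4% in these data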;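 note: 0% = DMSO-only wells with no growth and 100% = 10 µM 1-NA-PP1 full growth; inhibition rescues growth on 5-FOA so higher OD means more RAM inhibition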
ROMK mod: human ROMK K+ channel modulation, primary screen; P48048; Tet-inducible ROMK, thallium flux fluorescence; actives lie on both sides; B-score at 10 µM; 130,000 tested, 2% active; AID 1918;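 active = signal ratio slope over the read window, or its plate-corrected B-score, at least 3 SD from the plate mean, either direction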;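 note: B-score of the F/F0 ratio slope over 7 to 12 s after thallium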
ROMK retest: retested hit modulating human ROMK potassium channel. shares compounds with ROMK mod. ROMK thallium flux, fluorescence ratio; stronger effect = lower value. normalized thallium flux (F/F0 slope) at 10 µM. 3,000 tested, 54% active;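 active = Flux at 10 µM at least 3 SD below or above vehicle control mean in one or both replicates; inconclusive = no clear call, values can overlap the other calls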
The depositor's hits bear a star. Only some compounds are listed: those with a hit (about 5.1% of all), similar ones and a draw of the others.

What do the screens show for `Cc1ccc(Cn2nnc3c(=O)n(CC(=O)NCc4ccccc4)cnc32)cc1`?
S1P4 agonist: -1; S1P3 antagonist: -11; Cl transport mod: -4.6; S1P4 antagonist: -9; RAM network inh: 6; ROMK mod: 2.3*; ROMK retest: 0.089

Results for Cc1ccc2cc(CN(Cc3ccccc3)Cc3nnnn3C3CCCC3)c(=O)[nH]c2c1 ?
S1P4 agonist: 1; S1P3 antagonist: 17; S1P4 antagonist: -2; RAM network inh: 4; ROMK mod: -3*; ROMK retest: 0.061*

What do the screens show for `COCCNC(=O)C12CC3CC(C1)CC(c1ccccc1)(C3)C2`?
S1P4 agonist: -1; S1P3 antagonist: -8; Cl transport mod: -0.64; S1P4 antagonist: 0; RAM network inh: 1; ROMK mod: 1

Results for CCOC(=O)N1CCN(S(=O)(=O)c2ccc3c(c2)SC(C)C(=O)N3)CC1 (stereo not given) ?
S1P4 agonist: 0; S1P3 antagonist: -11; Cl transport mod: -0.079; S1P4 antagonist: -4; RAM network inh: 1; ROMK retest: 0.067*

What do the screens show for `COc1ccccc1N1CCN(C(=O)Cc2c(C(=O)O)[nH]c3ccc(Cl)cc23)CC1`?
S1P4 agonist: 0; S1P3 antagonist: -24; Cl transport mod: 0.058; S1P4 antagonist: -10; RAM network inh: 2; ROMK mod: 0.24

How did COc1cc(NC(=O)C2CC2)c(OC)cc1NC(=O)CCC(=O)NC1CCN(Cc2ccccc2)CC1 do in these assays?
S1P4 agonist: 2; S1P3 antagonist: 8; Cl transport mod: -0.83; S1P4 antagonist: -15; RAM network inh: 2; ROMK mod: -0.86

What do the screens show for `CC(=O)N1CCCc2cc(S(=O)(=O)NCCC3=CCCCC3)ccc21`?
S1P4 agonist: 1; S1P3 antagonist: 12; Cl transport mod: -0.2; S1P4 antagonist: -12; RAM network inh: -1; ROMK mod: -1.2

What do the screens show for `CCC(C)(C)NC(=O)C(c1cccn1C)N(C(=O)Cn1nnc2ccccc21)c1ccc(OC)cc1OC` (stereo not given)?
S1P4 agonist: 1; Cl transport mod: -3; S1P4 antagonist: -12; RAM network inh: -1; ROMK mod: -3.5*; ROMK retest: 0.051*

Results for CCCCCCCC1CC(CSC(=N)N)OC1=O (stereo not given) ?
S1P4 agonist: 1; Cl transport mod: 0.59; S1P4 antagonist: -6; RAM network inh: 1; ROMK mod: -5*; ROMK retest: 0.058*

Results for COc1ccc(/C=C/CN2CCC(CO)(Cc3ccccc3Cl)CC2)cc1 ?
S1P4 agonist: -1; S1P3 antagonist: 11; Cl transport mod: -0.018; S1P4 antagonist: 0; RAM network inh: 3; ROMK mod: -1.8*; ROMK retest: 0.063*

What do the screens show for `Cc1c(F)cccc1NS(=O)(=O)c1ccc2c(c1)NC(=O)CO2`?
S1P4 agonist: -1; S1P3 antagonist: -15; Cl transport mod: 0.22; S1P4 antagonist: 1; RAM network inh: 2; ROMK mod: -0.82

How did O=c1c2oc3ccccc3c2[nH]c(=S)n1-c1ccc(F)cc1 do in these assays?
S1P4 agonist: 3; S1P3 antagonist: -1; Cl transport mod: 1.7; S1P4 antagonist: -5; RAM network inh: 4; ROMK mod: -0.36

What do the screens show for `Cc1nn(Cc2ccc(Cl)cc2)c(C)c1NC(=O)c1cc(-c2ccc3c(c2)OCO3)on1`?
S1P4 agonist: 1; S1P3 antagonist: 42; S1P4 antagonist: 10; RAM network inh: 5; ROMK mod: -0.11

What do the screens show for `CN(C)c1ccc(/C=c2\sc3n(c2=O)CCCN=3)cc1`?
S1P4 agonist: 2; S1P3 antagonist: 19; Cl transport mod: -0.54; S1P4 antagonist: 15; RAM network inh: 0; ROMK mod: -4.4*; ROMK retest: 0.054*

Results for CN(CC(=O)Nc1ccccc1Cl)CC(=O)Nc1ccccc1[N+](=O)[O-] ?
S1P4 agonist: -1; S1P3 antagonist: -14; Cl transport mod: -1.2; S1P4 antagonist: 2; RAM network inh: 2; ROMK mod: 0.65

Results for c1ccc2c(c1)OCCOCCOCCOCCOCCOc1ccccc1OCCOCCOCCO2 ?
S1P4 agonist: 1; S1P3 antagonist: -1; Cl transport mod: -1; S1P4 antagonist: 3; RAM network inh: 1; ROMK mod: -4.8*; ROMK retest: 0.042*

How did COc1ccc(OC)c(CN2CCN(Cc3cccc4ccccc34)CC2)c1 do in these assays?
S1P4 agonist: 0; S1P3 antagonist: 0; Cl transport mod: 0.059; S1P4 antagonist: 7; RAM network inh: 1; ROMK mod: -3.9*; ROMK retest: 0.05*

What do the screens show for `O=C(NC1CCCCC1)C(c1ccc(F)cc1)N(Cc1ccco1)C(=O)Cn1nnc2ccccc21` (stereo not given)?
S1P4 agonist: -1; S1P3 antagonist: 14; Cl transport mod: 0.17; S1P4 antagonist: 1; RAM network inh: 7; ROMK mod: -0.17

How did NNC(=O)/C=C/c1ccc(Cl)cc1Cl do in these assays?
S1P4 agonist: 2; S1P3 antagonist: -16; Cl transport mod: -0.57; S1P4 antagonist: -2; RAM network inh: -1; ROMK mod: 2.3*; ROMK retest: 0.076

How did Cc1ccc(-n2cc(CNC(C)c3cnn(C)c3C)c(-c3ccc(F)cc3)n2)cc1 (stereo not given) do in these assays?
S1P4 agonist: 0; S1P3 antagonist: 8; Cl transport mod: 0.2; S1P4 antagonist: -15; RAM network inh: 2; ROMK mod: -4.1*; ROMK retest: 0.054*

Results for O=C(NC1CC1)c1ccc2c(Cl)c3c(nc2c1)CCCC3 ?
S1P4 agonist: 0; S1P3 antagonist: 10; Cl transport mod: -0.37; S1P4 antagonist: -5; RAM network inh: 2

What do the screens show for `CN(CC1CCCO1)S(=O)(=O)c1ccc(C(=O)Nc2nc(-c3ccccn3)cs2)cc1` (stereo not given)?
S1P4 agonist: 0; S1P3 antagonist: 26; Cl transport mod: -1.8; S1P4 antagonist: -9; RAM network inh: 0; ROMK retest: 0.072

How did C=CCn1c(-c2cccn(Cc3ccccc3)c2=O)n[nH]c1=S do in these assays?
S1P4 agonist: 0; Cl transport mod: -0.06; S1P4 antagonist: -3; RAM network inh: -1

How did COc1ccccc1-c1ccc(/C=C2\C=CC(=O)O2)o1 do in these assays?
S1P4 agonist: 0; S1P3 antagonist: 20; Cl transport mod: inactive; S1P4 antagonist: 2; ROMK retest: 0.044*

How did CCc1ccc(-n2c(C)n[nH]c2=S)cc1 do in these assays?
S1P4 agonist: -1; S1P3 antagonist: -15; S1P4 antagonist: 12; RAM network inh: 0

What do the screens show for `CCOC(=O)c1c(NC(=S)Nc2ccccc2)sc2c1CCN(CCc1ccccc1)C2`?
S1P4 agonist: 0; Cl transport mod: -0.29; S1P4 antagonist: -3; RAM network inh: 1; ROMK retest: 0.061*

From PubChem BioAssay
